Test results as given in the supplement of paper PMC10941209.
Values without a mark were called inactive.

What follows are compounds tested on Toxoplasma gondii RH 2F1 tachyzoites (intracellular in HFF) (assay: parasite survival relative to DMSO control; higher = less antiparasitic activity, active = 20 or less). Settings: 1 µM; 72 h.
In short: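 Parasite survival was taken as the CPRG signal relative to DMSO-treated infected wells, given as a percentage. To obtain it, HFF cells (5 × 10^3 cells/well, 96-well plates) were infected for 3 h in D2 medium with 5 × 10^3 β-galactosidase-expressing Toxoplasma gondii RH-2F1 tachyzoites, then exposed to compound at 1 μM for 72 h at 37°C in 5% CO2. Absorbance at 570 nm was measured 30 min after CPRG was added to lysed cells, and 2 or more biological replicates were run.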
`Nc1ccc2oc(=O)ccc2c1I` showed a parasite survival of 80.5%. With `CCOC(=O)Nc1cc(NC(C)CC(C)CN(CC)CC)c2nc(-c3ccccc3)c(-c3ccccc3)nc2n1` (centres undefined) the parasite survival was 7.01% (active). Work on `CCOCc1nc2c(N)nc3ccccc3c2n1CC(C)(C)O` yielded a parasite survival of 55.5%. Compound `CC(=O)NC[C@H]1CN(c2ccc(N3CCSCC3)c(F)c2)C(=O)O1` has a parasite survival of 44%. Work on `O=C(NCc1ccc(F)cc1)c1c(O)c2ncccc2[nH]c1=O` yielded a parasite survival of 75.5%. Work on `CC(=O)N1CCN(c2ccc(OCC3COC(Cn4ccnc4)(c4ccc(Cl)cc4Cl)O3)cc2)CC1` (centres undefined) yielded a parasite survival of 58.4%. `CC(C)(C)NC(=O)[C@@H]1C[C@@H]2CCCC[C@@H]2CN1C[C@@H](O)[C@H](Cc1ccccc1)NC(=O)[C@H](CC(N)=O)NC(=O)c1ccc2ccccc2n1` was tested, and the parasite survival was 39%. `CCc1c(O)nc2ccc(F)cc2c1OCC1CCC1` gave a parasite survival of 41%. `COc1ccc(NC(=O)c2cc3ccccn3n2)cc1` showed a parasite survival of 44.5%.
